For some of these results: Entries with a potency or affinity are not part of this list.
How the values were obtained:
Design in all cases: scale not given: direction of the effect not stated beside the values
[1] = target: Protein translocase subunit SecA (Escherichia coli (strain K12)) (UniProt P10408); assay: Assay to Identify E. coli SecA ATPase Inhibitors; format: functional; settings: 30 µM
[2] = target: T1, Ubiquitin-activating enzyme e1, putative (Leishmania donovani (strain BPK282A1)) (UniProt E9BSI1); assay: Leishmania donovani Ubiquitin Activating Enzyme (LdE1); format: functional; settings: 30 µM
T1 sequence (whole entry): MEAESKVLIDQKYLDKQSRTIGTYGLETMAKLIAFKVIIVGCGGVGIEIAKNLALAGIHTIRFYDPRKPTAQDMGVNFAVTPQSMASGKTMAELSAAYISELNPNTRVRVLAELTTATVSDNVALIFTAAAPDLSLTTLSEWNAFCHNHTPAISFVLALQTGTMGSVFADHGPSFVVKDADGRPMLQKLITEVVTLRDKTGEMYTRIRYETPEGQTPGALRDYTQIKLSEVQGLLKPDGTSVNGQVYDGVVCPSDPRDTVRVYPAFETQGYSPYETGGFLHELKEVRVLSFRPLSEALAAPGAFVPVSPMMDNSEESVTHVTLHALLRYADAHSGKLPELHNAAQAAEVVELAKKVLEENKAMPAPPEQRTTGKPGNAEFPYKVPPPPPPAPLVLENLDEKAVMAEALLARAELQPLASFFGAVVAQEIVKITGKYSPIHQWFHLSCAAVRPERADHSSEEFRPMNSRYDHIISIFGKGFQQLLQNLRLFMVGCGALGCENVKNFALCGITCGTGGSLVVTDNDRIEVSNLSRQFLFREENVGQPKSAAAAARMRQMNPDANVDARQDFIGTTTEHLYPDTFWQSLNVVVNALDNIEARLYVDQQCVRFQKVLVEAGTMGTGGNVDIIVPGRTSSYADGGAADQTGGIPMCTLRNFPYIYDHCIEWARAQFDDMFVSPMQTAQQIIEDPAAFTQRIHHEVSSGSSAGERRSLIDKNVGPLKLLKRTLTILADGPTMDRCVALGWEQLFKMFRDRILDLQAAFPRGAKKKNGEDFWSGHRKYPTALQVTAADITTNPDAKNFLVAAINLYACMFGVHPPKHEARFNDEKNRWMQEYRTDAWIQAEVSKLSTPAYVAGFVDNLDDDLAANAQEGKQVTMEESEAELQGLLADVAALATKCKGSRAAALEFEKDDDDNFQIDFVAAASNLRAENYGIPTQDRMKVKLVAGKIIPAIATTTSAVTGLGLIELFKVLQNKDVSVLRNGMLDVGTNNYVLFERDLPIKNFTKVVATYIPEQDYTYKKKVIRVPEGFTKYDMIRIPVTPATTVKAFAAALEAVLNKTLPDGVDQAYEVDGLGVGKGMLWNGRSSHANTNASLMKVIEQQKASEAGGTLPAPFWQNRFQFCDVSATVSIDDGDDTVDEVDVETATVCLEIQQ

[3] = target: AMP-activated protein kinase, AMPK (Homo sapiens) (UniProt P54646+O43741+P54619+Q9UGJ0+Q9Y478+Q13131+Q9UGI9); assay: AMP-dependent Kinase enzyme assay. An in vitro enzyme assay that detects ADP turnover that is directly proportional to AMPK activity. This uses naive AMPK that is activated during the assay with MK-8722; format: functional; settings: 30 µM
[4] = target: Sialic acid-binding Ig-like lectin 9 (Homo sapiens) (UniProt Q9Y336); assay: Hs-Siglec9 ALPHAscreen SOP 20170721; settings: 10 µM
Sialic acid-binding Ig-like lectin 9 (Homo sapiens), sequence (Q9Y336 whole entry): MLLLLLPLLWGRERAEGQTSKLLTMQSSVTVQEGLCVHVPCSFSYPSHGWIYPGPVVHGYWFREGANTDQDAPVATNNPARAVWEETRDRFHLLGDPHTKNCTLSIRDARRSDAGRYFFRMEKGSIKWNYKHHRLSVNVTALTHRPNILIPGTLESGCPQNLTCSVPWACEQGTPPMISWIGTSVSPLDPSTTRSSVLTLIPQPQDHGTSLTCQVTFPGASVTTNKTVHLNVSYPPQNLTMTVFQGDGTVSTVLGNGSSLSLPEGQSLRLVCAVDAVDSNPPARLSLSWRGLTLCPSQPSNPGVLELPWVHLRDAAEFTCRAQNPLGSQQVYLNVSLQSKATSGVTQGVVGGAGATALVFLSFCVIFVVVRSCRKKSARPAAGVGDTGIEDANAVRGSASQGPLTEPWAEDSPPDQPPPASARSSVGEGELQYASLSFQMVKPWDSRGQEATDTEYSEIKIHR

Trypanosoma cruzi = assay: Trypanosoma cruzi phosphomannomutase and mannose-1-phosphate guanylyltransferase assay; format: functional; settings: 10 µM
[5] = target: T2, Arginase-2, mitochondrial (Homo sapiens) (UniProt P78540); assay: in vitro enzyme assay to detect the production of urea directly proportional to the activity of Arginase II; format: functional; settings: 33.3 µM; also: in the data most compounds retested in dose-response had high values
T2 sequence (whole entry): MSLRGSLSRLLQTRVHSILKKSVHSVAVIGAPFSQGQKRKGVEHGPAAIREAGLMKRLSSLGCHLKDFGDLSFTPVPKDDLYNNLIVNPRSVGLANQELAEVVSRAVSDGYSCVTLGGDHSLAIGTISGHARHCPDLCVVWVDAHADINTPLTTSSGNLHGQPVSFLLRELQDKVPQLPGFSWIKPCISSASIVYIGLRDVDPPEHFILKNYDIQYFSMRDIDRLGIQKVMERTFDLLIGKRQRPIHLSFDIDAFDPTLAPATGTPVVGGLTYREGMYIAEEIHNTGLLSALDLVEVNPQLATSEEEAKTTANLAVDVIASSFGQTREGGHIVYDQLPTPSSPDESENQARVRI

[6] = target: T3, Proteasome subunit beta (Trypanosoma cruzi) (UniProt O96673); assay: Trypanosoma cruzi proteasome chymotrypsin-like activity (TcProtChymo) assay.; also: in the data most compounds retested in dose-response had high values; format: functional; settings: 9.37 µM
T3 sequence (whole entry): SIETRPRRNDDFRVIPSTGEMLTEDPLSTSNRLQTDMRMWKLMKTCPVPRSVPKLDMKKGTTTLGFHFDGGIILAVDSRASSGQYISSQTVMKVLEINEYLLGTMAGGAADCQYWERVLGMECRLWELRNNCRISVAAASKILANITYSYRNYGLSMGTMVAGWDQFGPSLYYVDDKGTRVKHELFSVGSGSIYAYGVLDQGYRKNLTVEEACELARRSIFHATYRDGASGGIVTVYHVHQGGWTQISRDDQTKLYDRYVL

Homo sapiens = organism: Homo sapiens; assay: To identify inhibition of the IFN signalling (Jak-Stat) pathway via expression of an eGFP reporter gene under the control of an IFN-stimulated response element (ISRE) containing MxA promoter.; format: functional; settings: 30 µM
[7] = target: T4, Tyrosyl-tRNA synthetase, putative (Trypanosoma cruzi (strain CL Brener)) (UniProt Q4DSP6); assay: Trypanosoma cruzi tyrosyl tRNA synthetase (TcYRS) _High Tyrosine SOP; format: functional; settings: 30 µM; also: in the data most compounds retested in dose-response had high values
T4 sequence (whole entry): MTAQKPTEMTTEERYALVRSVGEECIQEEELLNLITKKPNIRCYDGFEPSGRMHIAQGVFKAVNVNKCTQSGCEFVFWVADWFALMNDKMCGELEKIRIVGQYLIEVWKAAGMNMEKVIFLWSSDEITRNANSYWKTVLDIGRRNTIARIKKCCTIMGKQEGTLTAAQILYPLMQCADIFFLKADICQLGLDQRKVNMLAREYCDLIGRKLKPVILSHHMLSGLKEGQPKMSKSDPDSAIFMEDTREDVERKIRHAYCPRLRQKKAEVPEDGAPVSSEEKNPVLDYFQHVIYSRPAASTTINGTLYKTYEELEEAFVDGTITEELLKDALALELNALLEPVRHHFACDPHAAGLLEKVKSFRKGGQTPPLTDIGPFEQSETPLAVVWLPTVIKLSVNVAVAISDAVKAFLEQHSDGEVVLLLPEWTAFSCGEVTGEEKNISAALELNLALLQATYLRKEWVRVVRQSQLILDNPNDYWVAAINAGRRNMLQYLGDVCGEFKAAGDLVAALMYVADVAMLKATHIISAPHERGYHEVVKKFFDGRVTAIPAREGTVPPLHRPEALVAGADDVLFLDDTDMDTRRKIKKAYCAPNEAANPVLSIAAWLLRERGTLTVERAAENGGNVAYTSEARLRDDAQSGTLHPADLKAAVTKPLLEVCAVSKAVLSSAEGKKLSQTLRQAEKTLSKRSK

[8] = target: T4, Tyrosyl-tRNA synthetase, putative (Trypanosoma cruzi (strain CL Brener)); assay: Trypanosoma cruzi tyrosyl tRNA synthetase (TcYRS) SOP; format: functional; settings: 30 µM
[9] = target: Chromo domain-containing protein 1 (Saccharomyces cerevisiae (strain ATCC 204508 / S288c) (Baker's yeast)) (UniProt P32657); assay: ScCHD-1 Enzyme Inhibition Assay; format: functional; settings: 30 µM; also: in the data most compounds retested in dose-response had high values
Chromo domain-containing protein 1 (Saccharomyces cerevisiae (strain ATCC 204508 / S288c) (Baker's yeast)), sequence (P32657 whole entry, the tested form may be a part): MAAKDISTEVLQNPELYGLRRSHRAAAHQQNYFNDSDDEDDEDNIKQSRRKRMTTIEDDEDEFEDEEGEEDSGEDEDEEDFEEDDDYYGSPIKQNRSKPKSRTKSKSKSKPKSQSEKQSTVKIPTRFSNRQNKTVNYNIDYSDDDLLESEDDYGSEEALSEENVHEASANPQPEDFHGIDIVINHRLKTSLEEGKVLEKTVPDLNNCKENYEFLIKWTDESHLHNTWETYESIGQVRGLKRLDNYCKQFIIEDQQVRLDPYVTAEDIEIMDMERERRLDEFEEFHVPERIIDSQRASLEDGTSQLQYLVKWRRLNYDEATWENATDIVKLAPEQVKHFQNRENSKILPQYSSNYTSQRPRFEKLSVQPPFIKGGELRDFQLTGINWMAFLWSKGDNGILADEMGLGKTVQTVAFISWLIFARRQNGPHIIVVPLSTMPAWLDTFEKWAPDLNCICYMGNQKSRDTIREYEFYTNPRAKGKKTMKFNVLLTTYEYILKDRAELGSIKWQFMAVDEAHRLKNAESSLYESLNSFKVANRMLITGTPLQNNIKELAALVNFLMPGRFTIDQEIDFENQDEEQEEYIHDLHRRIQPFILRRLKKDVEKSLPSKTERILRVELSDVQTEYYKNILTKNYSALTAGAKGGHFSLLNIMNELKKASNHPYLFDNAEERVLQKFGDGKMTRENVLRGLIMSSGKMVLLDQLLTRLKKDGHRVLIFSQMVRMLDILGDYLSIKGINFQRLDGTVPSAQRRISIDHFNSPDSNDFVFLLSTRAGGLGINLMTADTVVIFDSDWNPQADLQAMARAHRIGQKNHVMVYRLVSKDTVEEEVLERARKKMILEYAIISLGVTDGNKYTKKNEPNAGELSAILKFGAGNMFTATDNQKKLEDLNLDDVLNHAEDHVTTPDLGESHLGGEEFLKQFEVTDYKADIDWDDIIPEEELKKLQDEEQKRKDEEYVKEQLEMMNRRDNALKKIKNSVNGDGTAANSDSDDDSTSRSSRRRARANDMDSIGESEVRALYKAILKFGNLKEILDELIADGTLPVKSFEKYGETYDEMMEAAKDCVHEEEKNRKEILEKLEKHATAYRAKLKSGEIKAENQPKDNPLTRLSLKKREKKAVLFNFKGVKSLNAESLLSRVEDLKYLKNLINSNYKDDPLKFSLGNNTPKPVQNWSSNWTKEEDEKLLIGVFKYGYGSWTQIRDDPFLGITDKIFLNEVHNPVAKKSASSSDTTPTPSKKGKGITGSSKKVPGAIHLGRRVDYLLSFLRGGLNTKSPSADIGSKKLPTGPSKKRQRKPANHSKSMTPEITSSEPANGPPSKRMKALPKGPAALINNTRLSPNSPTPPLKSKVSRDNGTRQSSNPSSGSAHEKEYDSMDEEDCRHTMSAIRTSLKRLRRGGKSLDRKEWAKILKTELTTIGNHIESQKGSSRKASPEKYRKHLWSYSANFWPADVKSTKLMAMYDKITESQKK

Protein translocase subunit SecA (Escherichia coli (strain K12)), sequence (P10408 whole entry): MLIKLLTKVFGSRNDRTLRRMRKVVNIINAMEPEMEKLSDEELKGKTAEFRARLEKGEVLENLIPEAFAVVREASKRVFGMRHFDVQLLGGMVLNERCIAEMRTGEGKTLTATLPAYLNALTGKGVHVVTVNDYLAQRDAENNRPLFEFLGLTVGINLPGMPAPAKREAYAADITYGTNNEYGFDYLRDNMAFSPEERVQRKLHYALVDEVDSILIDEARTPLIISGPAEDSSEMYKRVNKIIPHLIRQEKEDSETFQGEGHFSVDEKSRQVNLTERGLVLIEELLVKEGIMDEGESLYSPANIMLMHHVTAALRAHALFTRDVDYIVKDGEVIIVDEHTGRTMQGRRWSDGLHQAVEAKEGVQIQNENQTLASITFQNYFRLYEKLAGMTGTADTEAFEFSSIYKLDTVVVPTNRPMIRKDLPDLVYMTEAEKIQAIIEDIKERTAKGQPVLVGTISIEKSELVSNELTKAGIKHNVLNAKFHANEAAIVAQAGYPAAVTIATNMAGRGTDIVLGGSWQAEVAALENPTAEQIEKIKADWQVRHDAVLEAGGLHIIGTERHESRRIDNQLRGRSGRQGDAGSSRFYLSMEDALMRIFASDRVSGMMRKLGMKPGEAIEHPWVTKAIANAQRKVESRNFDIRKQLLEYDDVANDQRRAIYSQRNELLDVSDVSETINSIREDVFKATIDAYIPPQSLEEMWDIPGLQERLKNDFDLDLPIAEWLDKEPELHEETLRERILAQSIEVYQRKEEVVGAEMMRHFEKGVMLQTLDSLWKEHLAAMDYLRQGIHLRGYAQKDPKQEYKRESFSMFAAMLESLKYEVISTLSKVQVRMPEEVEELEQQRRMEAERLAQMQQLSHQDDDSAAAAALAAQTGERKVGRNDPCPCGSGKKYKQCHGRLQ

| SMILES | Percent Effect [1] [%] | Percent Effect [2] [%] | Percent Effect [3] [%] | Percent Effect [4] [%] | Percent Effect (Trypanosoma cruzi) [%] | Percent Effect [5] [%] | Percent Effect [6] [%] | Percent Effect (Homo sapiens) [%] | Percent Effect [7] [%] | Percent Effect [8] [%] | Percent Effect [9] [%] |
| --- | --- | --- | --- | --- | --- | --- | --- | --- | --- | --- | --- |
| COc1cc(CCC(=O)NC2CC2)ccc1OCC(F)(F)F | -2.29 | 18.4 | -5.56 | -6.41 | -10.4 | 2.52 | 3.47 | 3.66 | 4.43 | 16.1 | -1.66 |
| O=C(c1ccnnc1)N1C[C@@H](OCC2CCCC2)[C@H]2OCCC[C@H]21 | -7.56 | 8.11 | 0.254 | -1.77 | -1.95 | 3.33 | 11.8 | -12.9 | 12.9 | -8.54 | -5.93 |
| NC(=O)C1CCN(C(=O)NCc2ccccc2Cn2cncn2)CC1 | -3.59 | 5.41 | 4.01 | 0.839 | -3.86 | 0 | 10.2 | 1.83 | 2.65 | 7.32 | -1.94 |
| CC1(NC(=O)Cc2csc(C(C)(C)C)n2)CCS(=O)(=O)C1 (stereo not given) | -7.31 | 19.2 | -17.7 | 20.2 | 9.01 | 7.27 | 13.7 | 17.5 | 4.3 | 17.5 | -4.8 |
| Cc1ccc(N2CC3(COCCN(Cc4nccs4)C3)OCC2=O)s1 (stereo not given) | 4.24 | 7.79 | -1.49 | -11.2 | -7.59 | 9.68 | 17.8 | 8.7 | 3.17 | 8.97 | -11.1 |

Reference: ChEMBL document CHEMBL3988442, “University of Dundee, Small-Polar-MMV Screening Library” (2021)
